# PubChem BioAssay (NCATS)
# Inconclusive results are not listed. Values without a mark were called inactive. Calls of active or inactive are those of the source. Unless noted, calls come from the whole dose curve.
# System: not listed separately
# Experiment: qHTS for Inhibitors of the Functional Ribonucleoprotein Complex (vRNP) of Lymphocytic Choriomeningitis Arenaviruses (LCMV): Viability assay - alamar blue signal for LCMV Primary Screen (AID 1347085; calls by dose curve; tested in HEK293 reporter line; note: nearly all actives have a fitted effect of over 80% in size)
# Details: alamar blue viability counter-screen, LCMV vRNP screen cells; series mostly up to 57.5 µM; activity change, negative = lower viability: at the top concentration
# % is set by controls: 0 for no effect and ±100 for the full control effect.
SMILES,"activity change, negative = lower viability",Potency
O=C(/C=C/c1ccc(O)c(O)c1)O[C@@H]1C[C@@](OC(=O)/C=C/c2ccc(O)c(O)c2)(C(=O)O)C[C@@H](O)[C@@H]1O,3.29%,
COc1nc(C)nc(Cl)c1NC1=NCCN1,5.46%,
Cc1oc(-c2ccccc2)nc1CCC(=O)c1ccc(CC2SC(=O)NC2=O)cc1 (stereo not given),-18.8%,
CCCCN1CCCC1C(=O)Nc1c(C)cc(C)cc1C (stereo not given),9.39%,
C[C@H]1NCc2cc(-c3ccc4c(=O)c(C(=O)O)cn(C5CC5)c4c3OC(F)F)ccc21,20.7% [at 24.7 µM],
CCCCCCOC(=O)NC(=N)c1ccc(NCc2nc3cc(C(=O)N(CCC(=O)OCC)c4ccccn4)ccc3n2C)cc1,3.65%,
CC(=O)Nc1ccc(OCCOCCOc2ccc(NC(C)=O)cc2)cc1,-11.1%,
CC(C)NCCCC1(C(N)=O)c2ccccc2-c2ccccc21,30.2%,
CCCc1ncc(C[n+]2ccccc2C)c(N)n1,-11.9%,
CCc1cc(Cl)c(OC)c(C(=O)NC[C@@H]2CCCN2CC)c1O,-0.245%,
CCN(CC)C(=O)C1CN2CCc3cc(OC)c(OC)cc3C2CC1OC(C)=O (stereo not given),9.58%,
CCOc1ccc(NC(C)=O)cc1,0.174%,
Cc1c(Cl)cccc1Nc1ccccc1C(=O)O,-3.85%,
O=c1[nH]c2cc(C(F)(F)F)c(N3CCOCC3)cc2n(CP(=O)(O)O)c1=O,1.8%,
CNC1CCCN(c2c(F)cc3c(=O)c(C(=O)O)cn(C4CC4)c3c2OC)C1 (stereo not given),,inactive
N[C@@H](Cc1ccc(O)cc1)C(=O)O,1.19% [at 11.5 µM],
CCOC(CN1CCN(CC(C)C(=O)c2ccccc2)CC1)c1ccccc1 (stereo not given),0.416% [at 24.7 µM],
CCOC(=O)n1ccn(C)c1=S,2.81%,
C#C[C@]1(OC(C)=O)CC[C@H]2[C@@H]3CCC4=C/C(=N/O)CC[C@@H]4[C@H]3CC[C@@]21CC,-11.3%,
Oc1ccc(CCNCCCCCCNCCc2ccccc2)cc1O,-3.04%,

SMILES,"activity change, negative = lower viability",Potency
OC(C#CCN1CCCC1)(c1ccccc1)c1ccccc1,9.04%,
CCC(CC)(CC(=O)Nc1cccc(/C=C/c2nc(C3CCC3)cs2)c1)C(=O)O,4.53%,
CN1CCCN(C(c2ccccc2)c2ccc(Cl)cc2)CC1 (stereo not given),0.952%,
Nc1ccn(C2CO[C@H](CO)O2)c(=O)n1 (stereo not given in full),1.48%,
CC1(C)OC[C@@H](COC(=O)CCc2ccc(OC[C@@H](O)CNCCNC(=O)N3CCOCC3)cc2)O1,-0.401%,
CCN(CC)C(=O)Nc1ccc(OCC(O)CNC(C)(C)C)c(C(C)=O)c1 (stereo not given),0.272%,
COc1cc(OC)cc(OC)c1,15.2%,
CCN(CCCc1ccccc1)CCCc1ccccc1,-5.73%,
CN1CCCN=C1/C=C/c1cccs1,-5.92%,
CC1(C)[C@@H](OC(=O)CCC(=O)O)CC[C@]2(C)[C@H]3C(=O)C=C4[C@@H]5C[C@@](C)(C(=O)O)CC[C@]5(C)CC[C@@]4(C)[C@]3(C)CC[C@@H]12,22.7%,
CO/N=C(/C(=O)N[C@@H]1C(=O)N2C(C(=O)O)=C(Cn3nnc(C)n3)CS[C@H]12)c1csc(N)n1,-1.23%,
CCCOc1ccc(C(=O)OCCN(CC)CC)cc1N,,inactive
Clc1ccc(C(Cn2ccnc2)OCc2ccsc2Cl)c(Cl)c1 (stereo not given),,inactive
N=C(N)c1ccc(OCCCOc2ccc(C(=N)N)cc2)cc1,71.7%,
CCC(=O)O[C@]1(C(=O)SCF)[C@H](C)C[C@H]2[C@@H]3C[C@H](F)C4=CC(=O)C=C[C@]4(C)[C@@]3(F)[C@@H](O)C[C@@]21C,-88.7%,
CCN(CC)CC1CCCCN1CC(=O)N1c2ccccc2C(=O)Nc2cccnc21 (stereo not given),10.6%,
COc1ccc(CCC(C)=O)cc1,5.01%,
Cc1ccc(/C=N/n2c(-c3ccccc3)csc2=S)cc1,-0.385%,
CC[N+](CC)(CC(=O)Nc1c(C)cccc1C)Cc1ccccc1,14%,
O=C1C(c2[nH]c3ccccc3c2O)=Nc2ccccc21,13.4%,

# Target: Nucleoprotein (Lymphocytic choriomeningitis virus (strain Armstrong)) (UniProt P09992)
# Experiment: qHTS for Inhibitors of the Functional Ribonucleoprotein Complex (vRNP) of Lymphocytic Choriomeningitis Arenaviruses (LCMV): LCMV Primary Screen - GLuc reporter signal (AID 1347086); note: nearly all actives have a fitted effect of over 70% in size; note: potency is the fitted concentration of half-maximal effect
# Details: LCMV minigenome vRNP cell assay, Gaussia luciferase reporter; series mostly up to 57.5 µM; activity change, negative = inhibition: at the top concentration
# Sequence of Nucleoprotein (Lymphocytic choriomeningitis virus (strain Armstrong)) (P09992 whole entry, looked up): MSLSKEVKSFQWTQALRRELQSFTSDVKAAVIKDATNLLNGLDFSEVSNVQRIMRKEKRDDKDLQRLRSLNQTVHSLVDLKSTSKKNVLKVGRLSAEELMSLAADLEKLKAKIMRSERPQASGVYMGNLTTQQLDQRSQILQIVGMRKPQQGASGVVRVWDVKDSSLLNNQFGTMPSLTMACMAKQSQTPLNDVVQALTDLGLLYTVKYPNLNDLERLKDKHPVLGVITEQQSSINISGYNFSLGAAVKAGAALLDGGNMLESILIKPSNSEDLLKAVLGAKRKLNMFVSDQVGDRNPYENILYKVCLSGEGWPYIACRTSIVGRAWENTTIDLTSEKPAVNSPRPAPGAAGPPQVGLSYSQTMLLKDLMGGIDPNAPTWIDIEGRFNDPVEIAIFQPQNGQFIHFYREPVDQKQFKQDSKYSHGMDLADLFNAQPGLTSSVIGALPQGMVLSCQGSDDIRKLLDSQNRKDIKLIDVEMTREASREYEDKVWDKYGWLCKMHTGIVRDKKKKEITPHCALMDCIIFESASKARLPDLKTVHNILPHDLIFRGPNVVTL
SMILES,"activity change, negative = inhibition",Potency
O=C(/C=C/c1ccc(O)c(O)c1)O[C@@H]1C[C@@](OC(=O)/C=C/c2ccc(O)c(O)c2)(C(=O)O)C[C@@H](O)[C@@H]1O,5.14%,
COc1nc(C)nc(Cl)c1NC1=NCCN1,,inactive
Cc1oc(-c2ccccc2)nc1CCC(=O)c1ccc(CC2SC(=O)NC2=O)cc1 (stereo not given),-10.6%,
CCCCN1CCCC1C(=O)Nc1c(C)cc(C)cc1C (stereo not given),-6.96%,
C[C@H]1NCc2cc(-c3ccc4c(=O)c(C(=O)O)cn(C5CC5)c4c3OC(F)F)ccc21,18.3% [at 24.7 µM],
CCCCCCOC(=O)NC(=N)c1ccc(NCc2nc3cc(C(=O)N(CCC(=O)OCC)c4ccccn4)ccc3n2C)cc1,-15.9%,
CC(=O)Nc1ccc(OCCOCCOc2ccc(NC(C)=O)cc2)cc1,0.644%,
CC(C)NCCCC1(C(N)=O)c2ccccc2-c2ccccc21,-19.2%,
CCCc1ncc(C[n+]2ccccc2C)c(N)n1,3.61%,
CCc1cc(Cl)c(OC)c(C(=O)NC[C@@H]2CCCN2CC)c1O,-11.3%,
CCN(CC)C(=O)C1CN2CCc3cc(OC)c(OC)cc3C2CC1OC(C)=O (stereo not given),14.7%,
CCOc1ccc(NC(C)=O)cc1,5.62%,
Cc1c(Cl)cccc1Nc1ccccc1C(=O)O,-5.37%,
O=c1[nH]c2cc(C(F)(F)F)c(N3CCOCC3)cc2n(CP(=O)(O)O)c1=O,0.478%,
CNC1CCCN(c2c(F)cc3c(=O)c(C(=O)O)cn(C4CC4)c3c2OC)C1 (stereo not given),,inactive
N[C@@H](Cc1ccc(O)cc1)C(=O)O,16.2% [at 11.5 µM],
CCOC(CN1CCN(CC(C)C(=O)c2ccccc2)CC1)c1ccccc1 (stereo not given),-12.9% [at 24.7 µM],
CCOC(=O)n1ccn(C)c1=S,-6.81%,
C#C[C@]1(OC(C)=O)CC[C@H]2[C@@H]3CCC4=C/C(=N/O)CC[C@@H]4[C@H]3CC[C@@]21CC,-3.36%,
Oc1ccc(CCNCCCCCCNCCc2ccccc2)cc1O,6.6%,

SMILES,"activity change, negative = inhibition",Potency
OC(C#CCN1CCCC1)(c1ccccc1)c1ccccc1,1.25%,
CCC(CC)(CC(=O)Nc1cccc(/C=C/c2nc(C3CCC3)cs2)c1)C(=O)O,17.8%,
CN1CCCN(C(c2ccccc2)c2ccc(Cl)cc2)CC1 (stereo not given),2.98%,
Nc1ccn(C2CO[C@H](CO)O2)c(=O)n1 (stereo not given in full),39.7%,
CC1(C)OC[C@@H](COC(=O)CCc2ccc(OC[C@@H](O)CNCCNC(=O)N3CCOCC3)cc2)O1,8.3%,
CCN(CC)C(=O)Nc1ccc(OCC(O)CNC(C)(C)C)c(C(C)=O)c1 (stereo not given),19.4%,
COc1cc(OC)cc(OC)c1,12.9%,
CCN(CCCc1ccccc1)CCCc1ccccc1,3.76%,
CN1CCCN=C1/C=C/c1cccs1,-5.3%,
CC1(C)[C@@H](OC(=O)CCC(=O)O)CC[C@]2(C)[C@H]3C(=O)C=C4[C@@H]5C[C@@](C)(C(=O)O)CC[C@]5(C)CC[C@@]4(C)[C@]3(C)CC[C@@H]12,11.6%,
CO/N=C(/C(=O)N[C@@H]1C(=O)N2C(C(=O)O)=C(Cn3nnc(C)n3)CS[C@H]12)c1csc(N)n1,-4.37%,
CCCOc1ccc(C(=O)OCCN(CC)CC)cc1N,,inactive
Clc1ccc(C(Cn2ccnc2)OCc2ccsc2Cl)c(Cl)c1 (stereo not given),,inactive
N=C(N)c1ccc(OCCCOc2ccc(C(=N)N)cc2)cc1,-33%,
CCC(=O)O[C@]1(C(=O)SCF)[C@H](C)C[C@H]2[C@@H]3C[C@H](F)C4=CC(=O)C=C[C@]4(C)[C@@]3(F)[C@@H](O)C[C@@]21C,,17.2 µM (active)
CCN(CC)CC1CCCCN1CC(=O)N1c2ccccc2C(=O)Nc2cccnc21 (stereo not given),13.6%,
COc1ccc(CCC(C)=O)cc1,9.08%,
Cc1ccc(/C=N/n2c(-c3ccccc3)csc2=S)cc1,-2.43%,
CC[N+](CC)(CC(=O)Nc1c(C)cccc1C)Cc1ccccc1,18%,
O=C1C(c2[nH]c3ccccc3c2O)=Nc2ccccc21,6.76%,
